{"source": "PubChem BioAssay AID990", "about": "(National Center for Advancing Translational Sciences (NCATS), 2007)", "assay": "Parental Cell Counter Screen Assay for Epigenetic Modulators", "details": "parental c127i cells, compound fluorescence imaging, 30 h", "description": "NIH Molecular Libraries Screening Centers Network [MLSCN] NIH Chemical Genomics Center [NCGC] MLSCN Grant: 1 X01 MH079860-01 Assay Provider: Elisabeth D. Martinez, University of Texas SW Medical Center NCGC Assay Overview: This assay is a counter screen for the Locus Derepression (LDR) assay (PubChem AID 597). The LDR assay detects the derepression of a GFP reporter that is stably integrated in a region of the genome of murine c127i mammary cells that is presumably silenced. Compounds that cause derepression of the locus to express GFP are identified by enumerating GFP positive cells using a laser-scanning microplate cytometer. […] Compounds active in the parental c127i cells are likely fluorescent.\nNCGC Assay Protocol Summary: Two hundred and fifty cells in 5 uL per well were dispensed into black, clear-bottom 1536-well plates. Twenty-three nL compound was transferred to the assay plate and cells were incubated 30 hours at 37 C. Medium was removed, cells were washed two times with PBS, and fluorescent cells were enumerated as objects between the sizes of 20 to 120 um width and depth using a laser-scanning microplate imager (Acumen Explorer Ex3, TTP Labtech).", "note": "Activity calls are given as the source filed them.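 How the source made its calls: active means compound that made reporter-free parental cells show up as glowing objects under laser imaging, so likely a fluorescent false positive; inactive means the rest.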"}
{"compound": "CN1CSC(=S)N(C)C1", "values": [{"measurement": "outcome", "value": "inactive"}]}
